This is an account of results in PubChem BioAssay AID588397 (National Center for Advancing Translational Sciences (NCATS), 2011).

Each structure is given as a SMILES string. Among all 1,300 compounds or so, about 1,000 (77%) were called active. Not shown: some 7% with an inconclusive outcome. Calls come from the whole dose curve; as a rule, active = well fitted inhibition curve with a large enough effect; inconclusive = small, poorly fitted or top-dose-only effect; inactive = no such curve, though single readings can be large or run the other way. So high a share suggests a set chosen from earlier hits. This is one part of the list.
% is set by controls: 0 for no effect and ±100 for the full control effect; potency is the fitted concentration of half-maximal effect.

The test in a line: qHTS of small molecules that selectively kill Giardia lamblia: Hit Validation.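 Note: viability measured as ATP content by luminescence so killing lowers signal; trophozoites exposed to compounds for 48 h anaerobically at 37 °C; nearly all actives have a fitted effect of over 65% in size.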 The following applies: Giardia lamblia trophozoite viability, dose-response; series mostly up to 38.3 µM; activity change, negative = killing: at the top concentration. The gist of the method: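 Giardia lamblia trophozoites (100 cells/well) were incubated with compounds for 48 h at 37 deg C under anaerobic conditions. Viability was read as ATP content by one-step luminescence after 15-30 min at room temperature.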
Turning to `O=C(CCN=C1NS(=O)(=O)c2ccccc21)OCC(=O)c1ccc(F)c(F)c1`, the “activity change, negative = killing” value was 5.94% (inactive).
On to `Cc1cccc(-n2nc([N+](=O)[O-])c(=NC3CCN(Cc4ccccc4)CC3)n2O)c1`, for which the Potency was 729 nM (active).
Consider `CC12CCC(C(=O)Nc3ncc([N+](=O)[O-])s3)(OC1=O)C2(C)C` (stereo not drawn), for which the Potency is 206 nM (active).
Same read-out and setting: in the case of `CC(NC(=O)c1ccc([N+](=O)[O-])o1)C12CC3CC(CC(C3)C1)C2` (stereo not drawn) it was 918 nM (active).
As for `CCc1nn2c(=O)c(S(=O)(=O)Nc3ccc(Cl)cc3)c(C)nc2s1`, the “activity change, negative = killing” value was -12.1% (inactive).
For `O=C1c2cc([N+](=O)[O-])cc3cc([N+](=O)[O-])cc(c23)C(=O)N1c1ccccn1`, the Potency is 1830 nM (active).
With `NC(=O)C1CCN(c2cc(Cl)ccc2[N+](=O)[O-])CC1`, the Potency is 8180 nM (active).
Still for that read-out and setting: in the case of `CNN/C(N=Cc1ccc([N+](=O)[O-])s1)=N\S(=O)(=O)c1cc(C)c(Cl)cc1SCc1ccccc1` it was 1030 nM (active); in that of `COC(=O)c1sc(NC(=O)COc2cccnc2[N+](=O)[O-])c(C(=O)OC)c1C`, 4100 nM (active).
Same read-out and setting: in the case of `COc1ccc(C(=O)Nc2ccc3[nH]ccc3c2)cc1` it was 410 nM (active); in that of `O=C(NCc1ccco1)NC(=O)c1csc([N+](=O)[O-])c1`, 1630 nM (active); in that of `O=C(COc1ccc(Cl)cc1)Nc1ncc([N+](=O)[O-])s1`, 410 nM (active).
Same read-out and setting: in the case of `CC1(C)Oc2cc3oc(-c4cc(O)cc(O)c4)cc3cc2CC1O` (stereo not drawn) it was 1450 nM (active).
`O=C(CNc1cccc([N+](=O)[O-])c1)N/N=C/c1ccc([N+](=O)[O-])o1`: the Potency is 516 nM (active).
`O=[N+]([O-])c1ccc(/C=N/NC(=S)Nc2ccc(Cl)cc2Cl)s1`: the Potency is 3650 nM (active).
In the case of `CC1CS(=O)(=O)CCN1N=Cc1ccc([N+](=O)[O-])o1` (stereo not drawn), the Potency was 365 nM (active).
Still for that read-out and setting: for `Cc1cc(C(=O)COc2cccnc2[N+](=O)[O-])c(C)n1Cc1cccs1` the value was 1030 nM (active); for `O=C(N/N=C/c1ccc([N+](=O)[O-])o1)C(O)c1ccccc1` (stereo not drawn), 4100 nM (active); for `Cn1c(=NC(=O)c2cnccn2)sc2ccccc21`, 5790 nM (active).
In the case of `C[C@]12c3[nH]c4ccc(Cl)cc4c3CCN1C(=O)[C@@H](CC(=O)NCCN1CCOCC1)C[C@@H]2C(=O)N1CCOCC1`, the “activity change, negative = killing” value was -36.2% (inactive).
In the case of `CCOC(=O)/C=C/[C@H]1CCc2cccc(Cl)c2O1`, the “activity change, negative = killing” value is -22.7% (inactive).
Same read-out and setting: in the case of `CC(=O)Nc1ccc(S(=O)(=O)NCCC(=O)N2CCN(c3ccccc3Cl)CC2)cc1` it was -25.3% (inactive); in that of `COC(=O)[C@]1(Cc2ccccc2)N[C@H](CN(C)C(=O)c2ccccc2)[C@@H]2C(=O)N(C)C(=O)[C@@H]21`, -1.17% (inactive).
For the compound `O=c1cccc(-c2ccccc2)[nH]1`, the “activity change, negative = killing” value was -19.2% (inactive).
Turning to `CCCCC12CN3CC(C)(CN(C1)C3c1ccc([N+](=O)[O-])o1)C2=O` (stereo not drawn), the Potency is 2050 nM (active).
The same measure, in the same setting: for `Cc1cc(C)cc(OCC(=O)N/N=C/c2ccc([N+](=O)[O-])o2)c1` the value was 579 nM (active); for `COc1cc(NC(=O)c2ccc([N+](=O)[O-])o2)ccc1NC(=O)c1ccco1`, 579 nM (active).
Same read-out and setting: in the case of `O=C(NC1CCCC(C(F)(F)F)C1)c1ccc([N+](=O)[O-])o1` (stereo not drawn) it was 1450 nM (active).
The same measure, in the same setting: in the case of `O=C(CN1C(=O)c2ccccc2S1(=O)=O)c1ccc2c(c1)OCCO2` it was 2900 nM (active).
Consider `Cc1nc2ccccc2n1/N=C/c1ccc([N+](=O)[O-])s1`, for which the Potency was 1630 nM (active).
On the same count and under the same terms, in the case of `N/C(=N\O)c1ccc([N+](=O)[O-])s1` it was 2900 nM (active); in that of `Cc1ccccc1C(=O)N/N=C/c1ccc([N+](=O)[O-])s1`, 1450 nM (active); in that of `O=C(COc1cccnc1[N+](=O)[O-])Nc1ccc(Cl)cc1F`, 1830 nM (active).
On to `Cc1nc([N+](=O)[O-])cn1-c1nc2ccccn2c1[N+](=O)[O-]`, for which the Potency was 1830 nM (active).
On the same count and under the same terms, for `O=C(CNc1ccc2ccccc2c1)N/N=C/c1ccc([N+](=O)[O-])o1` the value was 1030 nM (active); for `CCn1c(C)cc(C(=O)COC(=O)c2ccccc2[N+](=O)[O-])c1C`, 20500 nM (active); for `O=c1c([N+](=O)[O-])cccn1Cc1ccc(F)cc1Cl`, 2310 nM (active).
Still for that read-out and setting: in the case of `NS(=O)(=O)c1ccc(Nc2ncccc2[N+](=O)[O-])cc1` it was 410 nM (active); in that of `O=C(COc1cccnc1[N+](=O)[O-])Nc1cccc2ccccc12`, 4600 nM (active); in that of `COc1ccc(CC(NC(C)=O)C(=O)NC2CCN(c3ncccc3[N+](=O)[O-])CC2)cc1` (stereo not drawn), 2050 nM (active).
For `CCOC(=O)c1nc(C(=O)NCc2ccc(C)cc2)nc2ccccc12`, the Potency is 7290 nM (active).
Same read-out and setting: in the case of `Cc1cc(C)cc(N=c2c([N+](=O)[O-])nn(-c3ccc(Cl)cc3)n2O)c1` it was 1300 nM (active); in that of `O=[N+]([O-])c1nn(-c2ccc3c(c2)OCCO3)n(O)c1=NC1CCCCC1`, 3260 nM (active).
Consider `O=C(NC12CC3CC(CC(C3)C1)C2)c1ccc([N+](=O)[O-])o1`, for which the Potency is 1030 nM (active).
Turning to `Cc1nc2cc(NC(=O)c3ccc([N+](=O)[O-])s3)ccc2s1`, the Potency is 650 nM (active).
For `Cc1ccc(NC(=S)N/N=C/c2ccc([N+](=O)[O-])s2)cc1`, the Potency is 2310 nM (active).
Turning to `COc1cccc(/C=C/c2ccc3ccccc3[n+]2C)c1OC`, the Potency is 5790 nM (active).
The same measure, in the same setting: in the case of `COc1ccc(-c2cc3ccccc3oc2=O)cc1NC(=O)c1ccc([N+](=O)[O-])o1` it was 729 nM (active).
Still for that read-out and setting: for `CCN1CCN(Cc2ccc(NC(=O)Nc3ccccc3)cc2)CC1` the value was 9180 nM (active).
Still for that read-out and setting: for `Cn1nc([N+](=O)[O-])nc1Sc1cccc2cccnc12` the value was 7290 nM (active).
For `CCc1cccc(NC(=O)CCCSc2nc3ccccc3[nH]2)c1`, the “activity change, negative = killing” value is -16.1% (inactive).
In the case of `C[C@H]1CN=C(N(C)C)N1CCC1CCCC1`, the “activity change, negative = killing” value is 2.7% (inactive).
In the case of `Cc1cc(C)cc(N=c2c([N+](=O)[O-])nn(-c3cccc(Cl)c3)n2O)c1`, the Potency was 3260 nM (active).
Still for that read-out and setting: for `O=C(Nc1cccc(NC(=O)c2cccs2)c1)c1ccc([N+](=O)[O-])o1` the value was 729 nM (active); for `CC(C)Oc1cc(O)c2c(=O)c(-c3ccc(O)cc3)coc2c1`, 516 nM (active); for `O=c1c([N+](=O)[O-])cccn1Cc1cccc(Br)c1`, 2050 nM (active).
The same measure, in the same setting: for `CCCn1c(NC(=O)c2ccc([N+](=O)[O-])o2)nc2ccccc21` the value was 1300 nM (active).
On to `COc1ccccc1S(=O)(=O)Cc1ccc(C(=O)NCC(OC)OC)o1`, for which the “activity change, negative = killing” value was 11.7% (inactive).
